# Measured values as given in the supplement of paper PMC8728848.
# Shown is part of a subset that was picked to be rich in the strongest signals.
# Legend:
# Assay in all cases: glycan array binding signal (z-score within array); higher = stronger binding
# Conditions in all cases: glycan notation: IUPAC condensed, linker removed
# [1] = biological target: Fuc(a1-2)Gal(b1-3)GalNAc(a1-3)[Fuc(a1-2)]Gal(b1-4)Glc
# In short: (§1)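 From the Consortium for Functional Glycomics database, 3228 arrays were curated, keeping only those whose protein sequence was available. Binding is given as a within-array Z-score averaged across arrays sharing a protein sequence and across linkers. Negative Z-scores can be read as non-binding.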
# [2] = biological target: Fuc(a1-2)Gal(b1-3)GlcNAc(b1-3)Gal(b1-4)Glc
# In short: as §1
# [3] = biological target: Fuc(a1-2)Gal(b1-3)GlcNAc(b1-3)[Gal(b1-4)GlcNAc(b1-6)]Gal(b1-4)Glc
# In short: as §1
# [4] = biological target: Fuc(a1-2)Gal(b1-4)GlcNAc(b1-3)[Fuc(a1-2)Gal(b1-4)GlcNAc(b1-6)]GalNAc
# In short: as §1
# [5] = biological target: Fuc(a1-2)Gal(b1-4)[Fuc(a1-3)]GlcNAc
# In short: as §1
# Fuc(a1-2)Gal6S(b1-4)Glc = biological target: Fuc(a1-2)Gal6S(b1-4)Glc
# In short: as §1
# [6] = biological target: Fuc(a1-2)[Gal(a1-3)]Gal(b1-3)GlcNAc
# In short: as §1
# [7] = biological target: Fuc(a1-2)[Gal(a1-3)]Gal(b1-4)GlcNAc
# In short: as §1
# [8] = biological target: Fuc(a1-2)[GalNAc(a1-3)]Gal(b1-3)GlcNAc(b1-2)Man(a1-3)[Fuc(a1-2)[GalNAc(a1-3)]Gal(b1-3)GlcNAc(b1-2)Man(a1-6)]Man(b1-4)GlcNAc(b1-4)GlcNAc
# In short: as §1
# [9] = biological target: Fuc(a1-2)[GalNAc(a1-3)]Gal(b1-4)GlcNAc(b1-2)Man
# In short: as §1
# Gal(a1-3)Gal(b1-3)GlcNAc = biological target: Gal(a1-3)Gal(b1-3)GlcNAc
# In short: as §1
# [10] = biological target: Gal(a1-3)Gal(b1-3)GlcNAc(b1-2)Man
# In short: as §1
# [11] = biological target: Gal(a1-3)Gal(b1-4)GlcNAc(b1-2)Man(a1-3)[Gal(a1-3)Gal(b1-4)GlcNAc(b1-2)Man(a1-6)]Man(b1-4)GlcNAc(b1-4)GlcNAc
# In short: as §1
# [12] = biological target: Gal(b1-3)GlcNAc(b1-3)Gal(b1-3)GlcNAc
# In short: as §1
# [13] = biological target: Gal(b1-3)[Fuc(a1-4)]GlcNAc(b1-2)Man
# In short: as §1
# [14] = biological target: Gal(b1-3)[Fuc(a1-4)]GlcNAc(b1-2)Man(a1-3)[Gal(b1-3)[Fuc(a1-4)]GlcNAc(b1-2)Man(a1-6)]Man(b1-4)GlcNAc(b1-4)[Fuc(a1-6)]GlcNAc
# In short: as §1
# [15] = biological target: Gal(b1-3)[Fuc(a1-4)]GlcNAc(b1-3)Gal(b1-3)[Fuc(a1-4)]GlcNAc
# In short: as §1
# [16] = biological target: Gal(b1-3)[Neu5Ac(a2-6)]GalNAc
# In short: as §1
# [17] = biological target: Gal(b1-4)GlcNAc(b1-2)Man(a1-3)[Gal(b1-4)GlcNAc(b1-2)Man(a1-6)]Man(b1-4)GlcNAc(b1-4)GlcNAc
# In short: as §1
# [18] = biological target: Gal(b1-4)GlcNAc(b1-2)Man(a1-3)[GlcNAc(b1-4)][Gal(b1-4)GlcNAc(b1-2)Man(a1-6)]Man(b1-4)GlcNAc(b1-4)GlcNAc
# In short: as §1
# [19] = biological target: Gal(b1-4)GlcNAc(b1-2)[Gal(b1-4)GlcNAc(b1-4)]Man(a1-3)[Gal(b1-4)GlcNAc(b1-2)[Gal(b1-4)GlcNAc(b1-6)]Man(a1-6)]Man(b1-4)GlcNAc(b1-4)GlcNAc
# In short: as §1
# [20] = biological target: Gal(b1-4)GlcNAc(b1-2)[Gal(b1-4)GlcNAc(b1-4)]Man(a1-3)[GlcNAc(b1-4)][Gal(b1-4)GlcNAc(b1-2)Man(a1-6)]Man(b1-4)GlcNAc(b1-4)GlcNAc
# In short: as §1
# [21] = biological target: Gal(b1-4)GlcNAc(b1-3)Gal(b1-3)GlcNAc
# In short: as §1
# [22] = biological target: Gal(b1-4)GlcNAc(b1-3)Gal(b1-4)GlcNAc(b1-3)Gal(b1-4)GlcNAc(b1-3)Gal(b1-4)GlcNAc(b1-2)[Gal(b1-4)GlcNAc(b1-3)Gal(b1-4)GlcNAc(b1-3)Gal(b1-4)GlcNAc(b1-3)Gal(b1-4)GlcNAc(b1-6)]Man(a1-6)[Gal(b1-4)GlcNAc(b1-3)Gal(b1-4)GlcNAc(b1-3)Gal(b1-4)GlcNAc(b1-3)Gal(b1-4)GlcNAc(b1-2)Man(a1-3)]Man(b1-4)GlcNAc(b1-4)[Fuc(a1-6)]GlcNAc
# In short: as §1
# [23] = biological target: Gal(b1-4)GlcNAc(b1-6)GalNAc
# In short: as §1
# [24] = biological target: Gal(b1-4)GlcNAc(b1-6)[Gal(b1-4)GlcNAc(b1-3)]GalNAc
# In short: as §1
# [25] = biological target: Gal3S(b1-3)[Fuc(a1-4)]GlcNAc
# In short: as §1
# Gal3S(b1-4)Glc6S = biological target: Gal3S(b1-4)Glc6S
# In short: as §1
# Gal6S(b1-3)GlcNAc6S = biological target: Gal6S(b1-3)GlcNAc6S
# In short: as §1
# [26] = biological target: GalNAc(b1-3)Gal(a1-6)Gal(b1-4)Glc
# In short: as §1
# [27] = biological target: GalNAc(b1-4)GlcNAc(b1-3)GalNAc(b1-4)GlcNAc
# In short: as §1
# Glc(b1-4)Glc = biological target: Glc(b1-4)Glc
# In short: as §1
# GlcA(b1-3)GlcNAc = biological target: GlcA(b1-3)GlcNAc
# In short: as §1
# [28] = biological target: GlcNAc(b1-2)[GlcNAc(b1-4)]Man(a1-3)[GlcNAc(b1-4)][GlcNAc(b1-2)[GlcNAc(b1-6)]Man(a1-6)]Man(b1-4)GlcNAc(b1-4)[Fuc(a1-6)]GlcNAc
# In short: as §1
# GlcNAc(b1-3)Fuc = biological target: GlcNAc(b1-3)Fuc
# In short: as §1
# [29] = biological target: GlcNAc(b1-3)Gal(b1-4)GlcNAc
# In short: as §1
# [30] = biological target: GlcNAc(b1-3)[GlcNAc(b1-6)]Gal(b1-4)GlcNAc
# In short: as §1
# [31] = biological target: Man(a1-3)[Man(a1-6)]Man(b1-4)GlcNAc(b1-4)GlcNAc
# In short: as §1
# Man(a1-6)Man = biological target: Man(a1-6)Man
# In short: as §1
# Man(b1-4)GlcNAc = biological target: Man(b1-4)GlcNAc
# In short: as §1
# [32] = biological target: Neu5Ac(a2-3)Gal(b1-3)GlcNAc
# In short: as §1
# [33] = biological target: Neu5Ac(a2-3)Gal(b1-3)[Neu5Ac(a2-6)]GalNAc
# In short: as §1
# Neu5Ac(a2-3)Gal(b1-4)Glc = biological target: Neu5Ac(a2-3)Gal(b1-4)Glc
# In short: as §1
# [34] = biological target: Neu5Ac(a2-3)Gal(b1-4)GlcNAc(b1-2)[Neu5Ac(a2-3)Gal(b1-4)GlcNAc(b1-6)]Man(a1-6)[Neu5Ac(a2-3)Gal(b1-4)GlcNAc(b1-2)Man(a1-3)][GlcNAc(b1-4)]Man(b1-4)GlcNAc(b1-4)GlcNAc
# In short: as §1
# [35] = biological target: Neu5Ac(a2-6)Gal(b1-4)GlcNAc(b1-2)Man(a1-3)[GlcNAc(b1-2)Man(a1-6)]Man(b1-4)GlcNAc(b1-4)GlcNAc
# In short: as §1
# [36] = biological target: Neu5Ac(a2-6)Gal(b1-4)GlcNAc(b1-3)Gal(b1-4)GlcNAc(b1-6)[Gal(b1-3)]GalNAc
# In short: as §1
# [37] = biological target: Neu5Ac(a2-8)Neu5Ac(a2-3)Gal(b1-4)Glc
# In short: as §1
# [38] = biological target: Neu5Gc(a2-6)Gal(b1-4)GlcNAc
# In short: as §1
# [39] = biological target: Neu5Gc(a2-8)Neu5Gc(a2-6)Gal(b1-4)GlcNAc
# In short: as §1
binder,measurement,setting,value
EULS2 M1 (Oryza sativa) (protein) MVYCRANPNYAMTARNGAVVLAPANPKDEYQHWIKDMRWSTSIKDEEGYPAFALVNKATGQAIKHSLGQSHPVRLVPYNPEVMDESVLWTESRDVGNGFRCIRMVNNIYLNFDAFHGDKYHGGVRDGTDIVLWKLCEGDNQRWKIQPYYILEQKLISEEDLNSAVDHHHHHH,glycan array binding signal (z-score),[1],-0.333
same,glycan array binding signal (z-score),[2],-0.208
same,glycan array binding signal (z-score),[3],-0.34
same,glycan array binding signal (z-score),[4],-0.457
same,glycan array binding signal (z-score),[5],-0.363
same,glycan array binding signal (z-score),Fuc(a1-2)Gal6S(b1-4)Glc,-1.48
same,glycan array binding signal (z-score),[6],0.694
same,glycan array binding signal (z-score),[7],-0.349
same,glycan array binding signal (z-score),[8],3.99
same,glycan array binding signal (z-score),[9],-1
same,glycan array binding signal (z-score),Gal(a1-3)Gal(b1-3)GlcNAc,3.45
same,glycan array binding signal (z-score),[10],-0.609
same,glycan array binding signal (z-score),[11],0.844
same,glycan array binding signal (z-score),[12],-0.334
same,glycan array binding signal (z-score),[13],1.75
same,glycan array binding signal (z-score),[14],1.19
same,glycan array binding signal (z-score),[15],3.42
same,glycan array binding signal (z-score),[16],1.39
same,glycan array binding signal (z-score),[17],-0.312
same,glycan array binding signal (z-score),[18],1.31
same,glycan array binding signal (z-score),[19],-0.584
same,glycan array binding signal (z-score),[20],0.188
same,glycan array binding signal (z-score),[21],-0.203
same,glycan array binding signal (z-score),[22],0.636
same,glycan array binding signal (z-score),[23],0.271
same,glycan array binding signal (z-score),[24],-0.195
same,glycan array binding signal (z-score),[25],-0.905
same,glycan array binding signal (z-score),Gal3S(b1-4)Glc6S,2.56
same,glycan array binding signal (z-score),Gal6S(b1-3)GlcNAc6S,10.9
same,glycan array binding signal (z-score),[26],2.84
same,glycan array binding signal (z-score),[27],-0.842
same,glycan array binding signal (z-score),Glc(b1-4)Glc,2.81
same,glycan array binding signal (z-score),GlcA(b1-3)GlcNAc,0.171
same,glycan array binding signal (z-score),[28],2.74
same,glycan array binding signal (z-score),GlcNAc(b1-3)Fuc,-0.923
same,glycan array binding signal (z-score),[29],0.2
same,glycan array binding signal (z-score),[30],-0.56
same,glycan array binding signal (z-score),[31],3.41
same,glycan array binding signal (z-score),Man(a1-6)Man,3.16
same,glycan array binding signal (z-score),Man(b1-4)GlcNAc,-0.283
same,glycan array binding signal (z-score),[32],-0.972
same,glycan array binding signal (z-score),[33],0.067
same,glycan array binding signal (z-score),Neu5Ac(a2-3)Gal(b1-4)Glc,-0.186
same,glycan array binding signal (z-score),[34],-0.305
same,glycan array binding signal (z-score),[35],-0.661
same,glycan array binding signal (z-score),[36],0.283
same,glycan array binding signal (z-score),[37],-0.26
same,glycan array binding signal (z-score),[38],0.007
same,glycan array binding signal (z-score),[39],-0.158
